Active and inactive are the calls of the source. The call rests on the fitted dose curve; in most records, active means well fitted curve in the direction sought with a large enough effect; inconclusive means small, poorly fitted or top-dose-only effect, or effect the other way, or another doubt; inactive means no such curve, though single readings can be large or run the other way.

Beta-2 adrenergic receptor (Homo sapiens), sequence (P07550 whole entry, looked up): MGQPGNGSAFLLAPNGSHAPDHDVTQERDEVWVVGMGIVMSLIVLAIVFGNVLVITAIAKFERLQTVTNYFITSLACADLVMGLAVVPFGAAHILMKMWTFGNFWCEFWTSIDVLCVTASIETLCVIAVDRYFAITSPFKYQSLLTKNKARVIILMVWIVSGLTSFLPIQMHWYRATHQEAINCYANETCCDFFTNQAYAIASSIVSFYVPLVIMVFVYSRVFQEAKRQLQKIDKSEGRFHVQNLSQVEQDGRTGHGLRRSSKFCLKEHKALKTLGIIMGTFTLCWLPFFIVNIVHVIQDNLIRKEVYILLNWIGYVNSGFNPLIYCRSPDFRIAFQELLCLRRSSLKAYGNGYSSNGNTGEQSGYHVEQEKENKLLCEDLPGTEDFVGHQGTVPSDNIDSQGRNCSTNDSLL

The assay concerns the target Beta-2 adrenergic receptor (Homo sapiens) (UniProt P07550). Description: qHTS validation assay of beta-arrestin-biased ligands of beta2-adrenergic receptor (AID 485366). The settings on record: cell-based beta-arrestin recruitment to ADRB2, qHTS; series mostly up to 46.1 µM. An excerpt: NIH Molecular Libraries Probe Production Network [MLPCN]
NIH Chemical Genomics Center [NCGC]
PI: Bryan Roth and Bob Lefkowitz
The concept of biased agonism is an emerging concept of molecular pharmacology which proposes that seven transmembrane receptors (7TMRs) or G protein-coupled receptors (GPCRs), exist in multiple signaling conformations and complexes and that ligands (either agonists or antagonists) can induce signaling biased responses for distinct signal transduction cascades.
Furthermore, accumulating evidence over the last decade has drawn attention to a novel function of beta-arrestins as signal transducers that scaffold various signaling molecules upon activation of 7TMRs. […] This beta-arrestin-biased signaling presumably leads to distinct physiological outcomes from those by G protein activation.
Additionally, the active receptor conformations which […] on this beta-arrestin signaling are likely different from those activating G protein signaling
The goal of this screening project will be to discover and optimize novel beta-arrestin-biased ligands for beta2-AR signaling. A luminescent cell-based assay for beta2-AR-mediated agonism, known as the Tango assay, has been validated in which ligand binding of a recombinant beta2-AR and subsequent recruitment of a recombinant beta-arrestin lead to the release of the transcriptional activator tTA, which upregulates transcription of a tTA-responsive luciferase gene. […] Compounds were screened as a concentration-titration series that ranged from 46 microM to 0.6 nM.
NCGC Assay Protocol Summary:
Tango cells were dispensed into white, solid, tissue-culture-treated 1536-well plates at 1500 cells/well in DMEM, containing 1% fetal bovine serum (FBS). Then, 23 nL of compounds or DMSO were delivered to each well using a pin tool. Plates were incubated at 37 degrees C, 5% CO2 for 18 hr. Then 2.5 uL luminescent substrate mix (in-house prepared: 150 mM Tris-Cl, pH 7.6, 3 mM MgCl2, 1% Triton X-100, 5 mM DTT, 0.5 mM CoA, 0.15 mM ATP, 0.44 mM D-luciferin, final concentrations) was added to each well. Plates were then incubated for 15 minutes at room temperature, and subsequently measured on a ViewLux plate reader for luminescent signal using a clear filter with a 10 second exposure and 2x binning. The %Activity was determined from the corrected luminescence values.
Concentration-response curves were fitted to the signals arising from the resulting luminescence. The concentration-effect curves were then classified based on curve quality (r2), response magnitude and degree of measured activity, and compounds were subsequently categorized based on their curve class.
Keywords: biased agonism, beta2-AR, beta-arrestin, GPCR, 7TMR, Tango, luminescence, MLSMR, MLPCN, NIH Roadmap, qHTS, NCGC
(Quantitative high-throughput screening tests each substance at several concentrations.)
For the compound `CC(NC(C)(C)C)C(=O)c1cccc(Cl)c1` (stereo not given), the outcome was inactive.
As for `O=C(CCCN1CCC2(CC1)C(=O)NCN2c1ccccc1)c1ccc(F)cc1`, the outcome was inactive.
To `Cc1ncsc1CCCl` belongs “inactive”; to `CCCCC/C=C\C/C=C\C/C=C\C/C=C\CCCC(=O)NCC(=O)O`, “inactive”.
As to `CC(C)(C)NCC(O)c1ccccc1Cl` (stereo not given), the call was inactive.
For the compound `CC(C)N(CCC(C(N)=O)(c1ccccc1)c1ccccn1)C(C)C` (stereo not given), the compound was classed as inactive.
Regarding `O=P1(N(CCCl)CCCl)NCCCO1` (stereo not given), the compound was classed as inactive.
Turning to `O=c1[nH]oc2c1CCNC2`, the result was inactive.
`NCCc1ccc(O)cc1`: the call was inactive.
`O=C(O)CCCc1ccc(N(CCCl)CCCl)cc1`: the outcome was inactive.
On to `CCC1(c2ccc(N)cc2)CCC(=O)NC1=O` (stereo not given), for which the result was inactive.
`CN1C(=O)CCS(=O)(=O)C1c1ccc(Cl)cc1` (stereo not given): the compound was called inactive.
On to `CC(C)c1cccc(C(C)C)c1O`, for which the compound was called inactive.
With `C=C(C)[C@H]1CN[C@H](C(=O)O)[C@H]1CC(=O)O`, the compound was classed as inactive.
In the case of `COc1ccc2c(c1OC)C(=O)O[C@H]2[C@@H]1c2cc3c(cc2CCN1C)OCO3`, the compound was classed as inactive.
